Data published in the supplement of paper PMC4466140.

Each binder was assayed against AgAbp1 (assay: SPOT peptide array binding signal intensity (averaged, normalized) (arbitrary units (background-subtracted, floor 0; scale differs between SH3 domains)); higher = stronger binding of the SH3 domain to the peptide).
Summary of the method: (§1)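 Binding signal is given in arbitrary units that differ between domains and is the normalized, background-subtracted spot intensity averaged across replicates. Each GST-SH3 fusion from one of four yeast species was made in E. coli BL21(DE3), purified on glutathione Sepharose and incubated at 10 μg/ml overnight at 4°C on cellulose-bound synthetic 15-mer peptides in which cysteines were replaced by serines. Detection used anti-GST antibody, an HRP anti-mouse secondary and luminol, followed by imaging and Genespotter quantification.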

Binder	SPOT peptide array binding signal intensity
RKQRSIPLSPIVPES	7

Each binder was assayed against AgBbc1 in the same assay as above.
Summary of the method: as §1

Binder	SPOT peptide array binding signal intensity
RKQRSIPLSPIVPES	17

Each binder was assayed against AgBem1-D1 in the same assay as above.
Summary of the method: as §1

Binder	SPOT peptide array binding signal intensity
RKQRSIPLSPIVPES	77

What follows are binders tested against AgBzz1-D1 in the same assay as above.
Summary of the method: as §1

Binder	SPOT peptide array binding signal intensity
RKQRSIPLSPIVPES	15.5

What follows are binders tested against AgBzz1-D2 in the same assay as above.
Summary of the method: as §1

Binder	SPOT peptide array binding signal intensity
RKQRSIPLSPIVPES	32

Each binder was assayed against AgCyk3 in the same assay as above.
Summary of the method: as §1

Binder	SPOT peptide array binding signal intensity
RKQRSIPLSPIVPES	2

What follows are binders tested against AgFus1 in the same assay as above.
Summary of the method: as §1

Binder	SPOT peptide array binding signal intensity
RKQRSIPLSPIVPES	104

What follows are binders tested against AgHof1 in the same assay as above.
Summary of the method: as §1

Binder	SPOT peptide array binding signal intensity
RKQRSIPLSPIVPES	35.5

What follows are binders tested against AgHse1 in the same assay as above.
Summary of the method: as §1

Binder	SPOT peptide array binding signal intensity
RKQRSIPLSPIVPES	375

These binders were tested against AgLsb1 in the same assay as above.
Summary of the method: as §1

Binder	SPOT peptide array binding signal intensity
RKQRSIPLSPIVPES	1.5

The binders below were run against AgLsb4 in the same assay as above.
Summary of the method: as §1

Binder	SPOT peptide array binding signal intensity
RKQRSIPLSPIVPES	45.5

These binders were tested against AgMyo5 in the same assay as above.
Summary of the method: as §1

Binder	SPOT peptide array binding signal intensity
RKQRSIPLSPIVPES	0.25

The binders below were run against AgNbp2 in the same assay as above.
Summary of the method: as §1

Binder	SPOT peptide array binding signal intensity
RKQRSIPLSPIVPES	59

These binders were tested against AgRvs167 in the same assay as above.
Summary of the method: as §1

Binder	SPOT peptide array binding signal intensity
RKQRSIPLSPIVPES	3.33

Each binder was assayed against AgSho1 in the same assay as above.
Summary of the method: as §1

Binder	SPOT peptide array binding signal intensity
RKQRSIPLSPIVPES	13

Each binder was assayed against AgSla1-D1-D2 in the same assay as above.
Summary of the method: as §1

Binder	SPOT peptide array binding signal intensity
RKQRSIPLSPIVPES	≤ 0

Each binder was assayed against AgSla1-D3 in the same assay as above.
Summary of the method: as §1

Binder	SPOT peptide array binding signal intensity
RKQRSIPLSPIVPES	3

What follows are binders tested against CaAbp1-D1 in the same assay as above.
Summary of the method: as §1

Binder	SPOT peptide array binding signal intensity
RKQRSIPLSPIVPES	236

Each binder was assayed against CaAbp1-D2 in the same assay as above.
Summary of the method: as §1

Binder	SPOT peptide array binding signal intensity
RKQRSIPLSPIVPES	98.5

What follows are binders tested against CaBbc1 in the same assay as above.
Summary of the method: as §1

Binder	SPOT peptide array binding signal intensity
RKQRSIPLSPIVPES	175

Each binder was assayed against CaBem1-D1 in the same assay as above.
Summary of the method: as §1

Binder	SPOT peptide array binding signal intensity
RKQRSIPLSPIVPES	13

What follows are binders tested against CaBzz1-D1 in the same assay as above.
Summary of the method: as §1

Binder	SPOT peptide array binding signal intensity
RKQRSIPLSPIVPES	58

These binders were tested against CaBzz1-D2 in the same assay as above.
Summary of the method: as §1

Binder	SPOT peptide array binding signal intensity
RKQRSIPLSPIVPES	136

Each binder was assayed against CaCyk3 in the same assay as above.
Summary of the method: as §1

Binder	SPOT peptide array binding signal intensity
RKQRSIPLSPIVPES	48

These binders were tested against CaFus1 in the same assay as above.
Summary of the method: as §1

Binder	SPOT peptide array binding signal intensity
RKQRSIPLSPIVPES	368

Each binder was assayed against CaHof1 in the same assay as above.
Summary of the method: as §1

Binder	SPOT peptide array binding signal intensity
RKQRSIPLSPIVPES	0.25

What follows are binders tested against CaHse1 in the same assay as above.
Summary of the method: as §1

Binder	SPOT peptide array binding signal intensity
RKQRSIPLSPIVPES	12.2

The binders below were run against CaLsb1 in the same assay as above.
Summary of the method: as §1

Binder	SPOT peptide array binding signal intensity
RKQRSIPLSPIVPES	0.5

These binders were tested against CaLsb4 in the same assay as above.
Summary of the method: as §1

Binder	SPOT peptide array binding signal intensity
RKQRSIPLSPIVPES	64

The binders below were run against CaMyo5 in the same assay as above.
Summary of the method: as §1

Binder	SPOT peptide array binding signal intensity
RKQRSIPLSPIVPES	3.5

What follows are binders tested against CaNbp2 in the same assay as above.
Summary of the method: as §1

Binder	SPOT peptide array binding signal intensity
RKQRSIPLSPIVPES	297

Each binder was assayed against CaRvs167 in the same assay as above.
Summary of the method: as §1

Binder	SPOT peptide array binding signal intensity
RKQRSIPLSPIVPES	5.17

The binders below were run against CaRvs167-3 in the same assay as above.
Summary of the method: as §1

Binder	SPOT peptide array binding signal intensity
RKQRSIPLSPIVPES	1.25

The binders below were run against CaSho1 in the same assay as above.
Summary of the method: as §1

Binder	SPOT peptide array binding signal intensity
RKQRSIPLSPIVPES	83

These binders were tested against CaSla1-D1-D2 in the same assay as above.
Summary of the method: as §1

Binder	SPOT peptide array binding signal intensity
RKQRSIPLSPIVPES	15

The binders below were run against CaSla1-D3 in the same assay as above.
Summary of the method: as §1

Binder	SPOT peptide array binding signal intensity
RKQRSIPLSPIVPES	≤ 0

These binders were tested against ScAbp1 in the same assay as above.
Summary of the method: as §1

Binder	SPOT peptide array binding signal intensity
RKQRSIPLSPIVPES	11

These binders were tested against ScBbc1 in the same assay as above.
Summary of the method: as §1

Binder	SPOT peptide array binding signal intensity
RKQRSIPLSPIVPES	20.2

These binders were tested against ScBem1-D1 in the same assay as above.
Summary of the method: as §1

Binder	SPOT peptide array binding signal intensity
RKQRSIPLSPIVPES	7

Each binder was assayed against ScBzz1-D1 in the same assay as above.
Summary of the method: as §1

Binder	SPOT peptide array binding signal intensity
RKQRSIPLSPIVPES	25.5

What follows are binders tested against ScBzz1-D2 in the same assay as above.
Summary of the method: as §1

Binder	SPOT peptide array binding signal intensity
RKQRSIPLSPIVPES	12.5

What follows are binders tested against ScCyk3 in the same assay as above.
Summary of the method: as §1

Binder	SPOT peptide array binding signal intensity
RKQRSIPLSPIVPES	37

The binders below were run against ScFus1 in the same assay as above.
Summary of the method: as §1

Binder	SPOT peptide array binding signal intensity
RKQRSIPLSPIVPES	98

What follows are binders tested against ScHof1 in the same assay as above.
Summary of the method: as §1

Binder	SPOT peptide array binding signal intensity
RKQRSIPLSPIVPES	0.5

What follows are binders tested against ScHse1 in the same assay as above.
Summary of the method: as §1

Binder	SPOT peptide array binding signal intensity
RKQRSIPLSPIVPES	679

The binders below were run against ScLsb1 in the same assay as above.
Summary of the method: as §1

Binder	SPOT peptide array binding signal intensity
RKQRSIPLSPIVPES	1.75

These binders were tested against ScLsb2 in the same assay as above.
Summary of the method: as §1

Binder	SPOT peptide array binding signal intensity
RKQRSIPLSPIVPES	2

What follows are binders tested against ScLsb3 in the same assay as above.
Summary of the method: as §1

Binder	SPOT peptide array binding signal intensity
RKQRSIPLSPIVPES	243

What follows are binders tested against ScLsb4 in the same assay as above.
Summary of the method: as §1

Binder	SPOT peptide array binding signal intensity
RKQRSIPLSPIVPES	9

What follows are binders tested against ScMyo3 in the same assay as above.
Summary of the method: as §1

Binder	SPOT peptide array binding signal intensity
RKQRSIPLSPIVPES	7

These binders were tested against ScMyo5 in the same assay as above.
Summary of the method: as §1

Binder	SPOT peptide array binding signal intensity
RKQRSIPLSPIVPES	6.25

Each binder was assayed against ScNbp2 in the same assay as above.
Summary of the method: as §1

Binder	SPOT peptide array binding signal intensity
RKQRSIPLSPIVPES	142

The binders below were run against ScPex13 in the same assay as above.
Summary of the method: as §1

Binder	SPOT peptide array binding signal intensity
RKQRSIPLSPIVPES	4.5

These binders were tested against ScRvs167 in the same assay as above.
Summary of the method: as §1

Binder	SPOT peptide array binding signal intensity
RKQRSIPLSPIVPES	39.7

The binders below were run against ScSho1 in the same assay as above.
Summary of the method: as §1

Binder	SPOT peptide array binding signal intensity
RKQRSIPLSPIVPES	284

The binders below were run against ScSla1-D1-D2 in the same assay as above.
Summary of the method: as §1

Binder	SPOT peptide array binding signal intensity
RKQRSIPLSPIVPES	193

These binders were tested against ScSla1-D3 in the same assay as above.
Summary of the method: as §1

Binder	SPOT peptide array binding signal intensity
RKQRSIPLSPIVPES	57.2

Each binder was assayed against SpAbp1-D1 in the same assay as above.
Summary of the method: as §1

Binder	SPOT peptide array binding signal intensity
RKQRSIPLSPIVPES	85

These binders were tested against SpBbc1 in the same assay as above.
Summary of the method: as §1

Binder	SPOT peptide array binding signal intensity
RKQRSIPLSPIVPES	0.25

What follows are binders tested against SpBzz1-D1 in the same assay as above.
Summary of the method: as §1

Binder	SPOT peptide array binding signal intensity
RKQRSIPLSPIVPES	171

These binders were tested against SpBzz1-D2 in the same assay as above.
Summary of the method: as §1

Binder	SPOT peptide array binding signal intensity
RKQRSIPLSPIVPES	0.5

The binders below were run against SpCyk3 in the same assay as above.
Summary of the method: as §1

Binder	SPOT peptide array binding signal intensity
RKQRSIPLSPIVPES	1.5

What follows are binders tested against SpHof1 in the same assay as above.
Summary of the method: as §1

Binder	SPOT peptide array binding signal intensity
RKQRSIPLSPIVPES	26.8

The binders below were run against SpHof1-2 in the same assay as above.
Summary of the method: as §1

Binder	SPOT peptide array binding signal intensity
RKQRSIPLSPIVPES	2.25

What follows are binders tested against SpHof1-3 in the same assay as above.
Summary of the method: as §1

Binder	SPOT peptide array binding signal intensity
RKQRSIPLSPIVPES	340

Each binder was assayed against SpHse1 in the same assay as above.
Summary of the method: as §1

Binder	SPOT peptide array binding signal intensity
RKQRSIPLSPIVPES	293

These binders were tested against SpLsb1 in the same assay as above.
Summary of the method: as §1

Binder	SPOT peptide array binding signal intensity
RKQRSIPLSPIVPES	2

Each binder was assayed against SpLsb4 in the same assay as above.
Summary of the method: as §1

Binder	SPOT peptide array binding signal intensity
RKQRSIPLSPIVPES	25.5

Each binder was assayed against SpMyo1 in the same assay as above.
Summary of the method: as §1

Binder	SPOT peptide array binding signal intensity
RKQRSIPLSPIVPES	3

These binders were tested against SpNbp2 in the same assay as above.
Summary of the method: as §1

Binder	SPOT peptide array binding signal intensity
RKQRSIPLSPIVPES	115

What follows are binders tested against SpPex13 in the same assay as above.
Summary of the method: as §1

Binder	SPOT peptide array binding signal intensity
RKQRSIPLSPIVPES	≤ 0

What follows are binders tested against SpRvs167 in the same assay as above.
Summary of the method: as §1

Binder	SPOT peptide array binding signal intensity
RKQRSIPLSPIVPES	18.8

These binders were tested against SpSla1-D1-D2 in the same assay as above.
Summary of the method: as §1

Binder	SPOT peptide array binding signal intensity
RKQRSIPLSPIVPES	≤ 0

These binders were tested against SpSla1-D3 in the same assay as above.
Summary of the method: as §1

Binder	SPOT peptide array binding signal intensity
RKQRSIPLSPIVPES	1
